Assay outcomes (PubChem BioAssay)
HGIII-sPLA2 inh = Inhibits HGIII-sPLA2 liposome hydrolysis, primary screen | inhibition, % at 12.2 µM | QFRET BODIPY PC-A2 liposome hydrolysis, fluorescence | hit rate 0.56% among 370,000 | Q9NZ20 | AID 743126;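 active means inhibition above mean plus 3 SD of compounds lying within the high and low control bounds, cut at about 19% in these data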;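 further: 0% = median of test compound wells and 100% = no enzyme DMSO wells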
ADAM10 inh = inhibitors of human ADAM10. hit rate 0.62% among 370,000. recombinant ADAM10, EDANS/DABCYL FRET peptide cleavage, 3 h. AID 720582. O14672. inhibition, % at 7 µM;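 active means inhibition above a per-campaign cutoff equal to the mean of compounds falling between control-based bounds plus 3 SD, cut at about 20% in these data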;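 further: 0% = DMSO wells while the 100% control is not disclosed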
Target sequence (O14672 214-748 limits assumed): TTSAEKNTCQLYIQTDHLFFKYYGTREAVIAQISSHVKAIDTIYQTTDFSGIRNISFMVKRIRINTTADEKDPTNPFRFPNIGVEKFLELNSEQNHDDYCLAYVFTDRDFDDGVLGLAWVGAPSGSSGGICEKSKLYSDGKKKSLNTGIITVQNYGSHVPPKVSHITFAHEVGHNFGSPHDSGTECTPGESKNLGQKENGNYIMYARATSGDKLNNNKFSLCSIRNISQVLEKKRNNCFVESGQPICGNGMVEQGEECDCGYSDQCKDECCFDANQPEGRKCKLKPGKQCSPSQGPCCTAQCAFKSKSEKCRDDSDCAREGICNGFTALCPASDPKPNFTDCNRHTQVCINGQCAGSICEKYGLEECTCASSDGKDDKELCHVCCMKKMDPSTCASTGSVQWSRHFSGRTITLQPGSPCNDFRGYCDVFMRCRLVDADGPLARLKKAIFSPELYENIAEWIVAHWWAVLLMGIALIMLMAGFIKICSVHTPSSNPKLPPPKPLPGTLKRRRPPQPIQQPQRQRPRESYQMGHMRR
CendR NRP1 mod = modulators of CendR peptide binding to human neuropilin-1 | hit rate 0.85% among 360,000 | FAM-RPARPAR peptide binding to NRP-1, fluorescence polarization | AID 602438 | inhibition, % at 25 µM | O14786;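 active means inhibition or corrected inhibition above about 18%, plus a signal ratio from 0.5 to 1.5, limit read from the data, passing the limit was not always enough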
KLK7 zymogen act = activates the human kallikrein-7 zymogen; P49862; purified proKLK7, EDANS-DABCYL substrate fluorescence; 100% is mature enzyme control, 0% vehicle; activation, % at 7 µM; hit rate 0.9% among 370,000;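 active means activation above the mean of all tested compounds plus 3 SD, computed per campaign excluding outliers beyond control limits, cut at about 13% in these data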
ADAM17 inh = inhibits human ADAM17. P78536. recombinant ADAM17, EDANS/DABCYL FRET peptide cleavage. inhibition, % at 6.95 µM. AID 720648. hit rate 0.83% among 370,000;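 active means inhibition above the mean of compounds lying between control limits plus 3 SD, set per campaign, cut at about 8.5% in these data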;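 further: 0% = DMSO-only wells as the low control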
An asterisk follows results filed as active; / = no result shown. Hits are enriched below; roughly 3.4% of the tested compounds scored in any of these assays.

SMILES	HGIII-sPLA2 inh	ADAM10 inh	CendR NRP1 mod	KLK7 zymogen act	ADAM17 inh
CCOC(=O)CC[C@H]1CC[C@]2(CCCN(C(=O)C(C)(C)C)C2)O1	0.8	3.6	/	-1.1	2.9
Cc1ccc(-c2noc(-c3ccccc3C(=O)N3CCOCC3)n2)cc1	3.2	-11.1	1.4	0.0	2.8
COc1ccc(C(=O)c2nccc3cc(OC)c(OC)cc23)cc1OC	/	/	26.4*	/	/
C=CCN(C)CC#CCCCCl	5.3	-8.0	/	-0.5	-3.3
COc1cccc(NC(=O)CSc2ccc3nnc(CCNC(=O)c4ccccc4)n3n2)c1	11.0	0.4	19.8*	0.1	-4.1
Cc1ccccc1NC(=O)CCS(=O)(=O)c1ccccc1	4.6	-3.8	/	0.1	-1.3
CCOC(=O)C1=C(O)C(=O)N(c2ccccc2)C1c1cccc([N+](=O)[O-])c1 (stereo unspecified)	-1.1	-3.4	25.9*	-0.2	-4.6
O=C(CN1C(=O)/C(=C2\SC(=S)N(CCS(=O)(=O)O)C2=O)c2ccccc21)Nc1cccc(Br)c1	-20.9	6.4	-21.7	0.6	3.9
O=C(NCC1CCCCC1)c1ccc(F)c(S(=O)(=O)N2CCOCC2)c1	-3.5	-0.9	20.9*	-0.7	-3.8
CCOC(=O)C1=CCN(S(=O)(=O)c2ccccc2Br)C1c1ccc(Cl)c(Cl)c1 (stereo unspecified)	-9.4	-5.8	7.6	0.3	1.4
O=c1c(-c2ccccc2)n[nH]c2ccccc12	0.4	-18.5	2.6	0.2	-9.1
COc1ccc(Cn2c3ccc(OC)cc3c3nc4ccccc4nc32)cc1	5.1	-2.1	48.9*	-5.4	-2.2
CC1(C)C(CC(=O)O)CC1C(=O)O (stereo unspecified)	-5.8	-28.1	23.7*	-1.6	-4.8
CCCS(=O)(=O)c1nc(S(=O)(=O)c2ccc(C)cc2)c(N2CCCC2)s1	4.7	-7.3	19.1*	0.6	-3.8
COc1cc(NC(=O)C2CCCN(S(=O)(=O)c3ccccc3[N+](=O)[O-])C2)cc(OC)c1 (stereo unspecified)	-26.1	-2.2	/	0.0	1.6
COCCNC(=O)/C(C#N)=C/c1ccc2c(c1)OCO2	-1.6	-6.5	34.7*	-0.3	-6.2
COc1ccc(NC(=O)/C=C/c2ccc(OC)c(OC)c2)cn1	3.0	-1.8	-1.1	-0.2	-4.7
COc1ccc(-c2noc(-c3ccccc3C(=O)N3CCOCC3)n2)cc1	-9.3	-6.2	25.5*	-0.1	-1.7
CCn1c2ccccc2c2cc(NC(=O)CSc3nnc(-c4ccccc4)n3Cc3ccco3)ccc21	-6.7	5.2	/	-0.5	3.3
Cc1ccccc1C(=O)n1ccc2ccc(-c3ccc4ccn(Cc5ccccc5)c4c3)cc21	-0.4	-45.1	/	-1.7	-12.5
CC(C)(C)c1ccc(C#C[C@@H]2C=C[C@H]3OC(=O)CC/C=C/CCC(=O)OC[C@H]3O2)cc1	2.1	-12.7	/	0.5	-2.0
Cc1ccccc1Cn1cc(COC(=O)NCCc2ccccc2)nn1	-1.0	-0.1	/	0.6	-1.2
CC(C)CC(NS(=O)(=O)c1ccccc1S(=O)(=O)NC(CC(C)C)C(=O)O)C(=O)O (stereo unspecified)	8.4	1.9	25.5*	-0.4	-3.4
CCC1=C(OC(=O)N(CC)CC)N2C(=O)OC(=NCC(=O)OC)[C@]2(Cc2ccccc2)[C@H]2C1=CC[C@H]1C(=O)N(CC(=O)OC)C(=O)[C@H]12	-2.3	-2.1	27.3*	0.7	0.5
COc1ccc(S[C@]2(C(=O)N3CCCC3)CC(=O)N(P(=O)(OC)OC)[C@@H]2c2ccc(OC)cc2)cc1	5.2	-1.1	/	0.8	4.7
SMILES	HGIII-sPLA2 inh	ADAM10 inh	CendR NRP1 mod	KLK7 zymogen act	ADAM17 inh
COc1ccccc1CC(=O)Nc1ccc(Cl)cc1C(=O)O	-4.0	-17.4	13.3	0.8	-7.0
COc1ccc(NC(=O)C2C(=O)NC3(C)CC2c2ccccc2O3)cc1 (stereo unspecified)	2.6	-21.2	33.1*	-0.1	-6.2
Cc1[nH]c(=S)c(C#N)c2c1CCCC2	-0.9	-6.9	5.2	-0.5	-3.3
CCCCNC(=O)C[C@H]1C[C@@]2(C(=O)OC)C(=C[C@H](C3CCCC3)O[C@@H]2C)N(Cc2ccc(Cl)cc2Cl)C1=O	6.3	-0.2	/	0.3	-3.0
c1ccc(NC2=Nc3cccc4cccc2c34)cc1	-1.3	-7.1	-41.3	0.3	-1.1
Cc1ccc(NC(=O)C2=CC(c3ccc(C)cc3)=NS(=O)(=O)N2C)cc1	-2.1	9.1	21.0*	-0.4	0.1
O=C(Nc1ccc2c(c1)CCC2)c1cc(S(=O)(=O)N2CCN(c3ccccc3)CC2)ccc1Cl	-5.8	21.6*	-53.8	-1.0	6.6
C[C@H]1[C@@H](NC(=O)c2ccc(O)cc2)CC[C@@]23CCCN2C(=O)CCC[C@@H]13	2.2	-1.0	/	/	-2.8
CC1(Cc2ccc(F)cc2)C(=O)Nc2c(Cl)ccc(Cl)c21 (stereo unspecified)	-5.5	4.1	-0.9	0.5	-0.4
O=C(Nc1ccc(S(=O)(=O)N2CCOCC2)cc1)c1cc(-c2cc(Cl)ccc2O)n[nH]1	-24.0	26.6*	9.6	-0.4	5.3
Cc1c(Cl)cnc(NC(=O)COC(=O)[C@H](C)NC(=O)c2ccccc2)c1Cl	-1.1	-23.2	26.2*	0.3	-1.9
O=C(CCC(=O)c1cccs1)NNC(=O)c1ccccc1Cl	-7.0	5.5	27.0*	0.3	5.3
CC(C)(C)OC(=O)CNC(=O)c1nc[nH]c1C(=O)NCc1ccccc1	-5.9	-0.5	8.4	0.1	-1.2
O=C(NC(=S)Nc1ccc(O)cc1)c1cncc(Br)c1	21.9*	-3.3	2.8	-0.5	-2.1
COc1ccc(CN(C(=O)CSc2nnc(-c3ccc(F)cc3)o2)c2ccc(F)cc2)cc1	-4.0	6.6	2.9	0.4	2.1
O=C(CCc1ccccc1)NC1(Cc2ccccc2)CCN(CCc2cccs2)C1=O (stereo unspecified)	-5.5	5.8	19.4*	-0.1	0.6
CCCCC1=CC2=CC(=O)C(C)(OC(=O)CC)C(=O)C2=CN1CC(C)C (stereo unspecified)	-4.0	-71.4	4.0	-1.2	-16.6
O=C(CC1NC(=O)NC1=O)Nc1ccccc1 (stereo unspecified)	0.8	-11.6	26.9*	-0.1	-4.8
O=C(COC(=O)Cn1cnc2ccccc21)Nc1ccc(Br)cc1	-11.2	-1.4	31.7*	0.6	1.5
Cc1ccc(CNCc2ccco2)cc1	0.5	-6.6	-4.5	0.1	-5.6
CO/N=C/CC(=O)c1cnc(-c2ccc(Cl)cc2)s1	-5.0	-8.4	25.7*	-0.5	-2.8
O=C(c1cccc(F)c1F)N(Cc1ccccn1)CC1CCCO1 (stereo unspecified)	-0.4	-0.6	/	-0.3	1.1
